Compound activity deposited in PubChem BioAssay by Sanford-Burnham Center for Chemical Genomics.
TIM10 inh = inhibits growth of TIM10 yeast strain; hit rate 1.4% among 330,000; inhibition, % at 10 µM; S. cerevisiae TIM10 strain growth, BacTiter-Glo luminescence, 24 h;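 active = inhibition of 40% or more at the single tested concentration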;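 also: wild-type TIM10 isogenic control strain grown at permissive 25 °C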
NALP3 yeast inh = NALP3 inhibition in yeast | Yeast reconstituted NLRP3/ASC/caspase-1, beta-gal luminescence, 24 h | inhibition, % at 10 µM | hit rate 0.39% among 330,000 | AID 2825;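 active = inhibition of 50% or more; inactive = inhibition below 50%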
tim10-1 inh = growth inhibitors of tim10-1 mutant yeast; S. cerevisiae tim10-1 ts strain growth, BacTiter-Glo, 24 h; inhibition, % at 20 µM; hit rate 2.2% among 330,000;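 active = inhibition of at least 40%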;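 also: mutant grown at 25 °C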
NALP1 yeast inh = inhibitors of NALP1 inflammasome in yeast | AID 2071 | inhibition, % at 10 µM | S. cerevisiae NALP1/ASC/caspase-1 growth, X-gal OD620, 72 h | hit rate 0.61% among 280,000; in the data active = inhibition mostly above about 24%, no sharp cut-off; inactive = mostly below about 32%
tim23-1 inh = tim23-1 yeast growth inhibition. hit rate 1.3% among 330,000. S. cerevisiae tim23-1 growth, BacTiter-Glo luminescence, 24 h. inhibition, % at 20 µM;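 active = growth inhibition of the mutant yeast at or above 50%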;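 also: temperature-sensitive mutant grown at 25 °C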
tim23-1 conf = confirmation of tim23-1 mutant yeast growth inhibitors | shares compounds with tim23-1 inh | S. cerevisiae tim23-1 growth, BacTiter-Glo luminescence, 24 h | inhibition, % at 20 µM | hit rate 83% among 4,400 | AID 463218;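 active = inhibition above about 39% in either of two replicate wells at 20 µM, limit read from the data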;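 also: temperature-sensitive tim23-1 mutant grown at 25 °C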
Of the large screens only hits and unclear results are named; the others gave an inactive call (follow-up assays come after a bar, where shown). An excerpt weighted towards active compounds, which were near 4.1% of everything screened.

COc1ccc(NC(=O)/C=C/c2ccccc2[N+](=O)[O-])c(OC)c1	none
Nc1nc(-c2cc(Cl)cc(Cl)c2OC(F)F)cs1	tim23-1 inh 61 | tim23-1 conf 52
NCCOc1ccc(C23CC4CC(CC(C4)C2)C3)cc1	tim23-1 inh 66 | tim23-1 conf 77
CCOc1ccc2nc(N3CCOCC3)nc(C)c2c1	none
COC(=O)c1ccc2nc(NC(=O)C3CC3)sc2c1	tim23-1 inh 51 | tim23-1 conf 50
Cc1cc(C)cc(NS(=O)(=O)c2ccc(-c3cnc(C4CC4)o3)cc2)c1	none
O=C1CCC([N+](=O)[O-])C(C2CC=CCC2)N1 (stereo unspecified)	none (no result: NALP1 yeast inh)
CS/C(N)=N/N=C/c1c(O)ccc2ccccc12	tim23-1 inh 58 | tim23-1 conf 70
CC1CC1C(=O)Nc1nc2ccc(Cl)cc2s1 (stereo unspecified)	tim23-1 inh 56 (no result: NALP1 yeast inh) | tim23-1 conf 53
COc1ccc(C2=NNC(c3cccs3)=Nc3ccc(OC)cc32)cc1	tim23-1 inh 60 | tim23-1 conf 61
CSc1nc2ccc(NS(=O)(=O)c3ccc(Br)s3)cc2s1	tim23-1 inh 61 | tim23-1 conf 62
COc1cc(S(=O)(=O)n2nnc3ccccc32)c(OC)cc1Cl	tim23-1 inh 61 | tim23-1 conf 56
Cc1ccc[n+](CC(=O)Nc2cc(C(F)(F)F)ccc2Cl)c1	none
O=C(Nc1ccc2c(c1)OCCO2)c1ccccc1F	tim23-1 inh 66 | tim23-1 conf 40
c1ccc(-c2cc3ccccc3cn2)cc1	tim23-1 inh 51 (no result: NALP1 yeast inh) | tim23-1 conf 75
CCOC(=O)c1cnc(-n2nc(C)cc2C)nc1NC1CCCCC1	tim23-1 inh 54 | tim23-1 conf 43
CC1CCCCC12NC(=O)N(CC(=O)Nc1ccc(N3CCCCC3)cc1)C2=O (stereo unspecified)	none (no result: NALP1 yeast inh)
Oc1ccccc1C1NN=C(c2ccccc2)S1 (stereo unspecified)	tim23-1 inh 58 | tim23-1 conf 54
Cc1ccc(NC(=O)c2ccc3c(c2)OCCO3)cc1C	tim23-1 inh 64 | tim23-1 conf 63
O=C(CSC1CC(=O)N(c2ccc(C(=O)O)cc2)C1=O)Nc1ccc(Cl)cc1 (stereo unspecified)	none
O=C(Nc1ccncc1)c1cccc(F)c1	none
O=C(CN1CCc2cc3c(cc2C1)OCCCO3)Nc1cccc(Br)c1	tim23-1 inh 60 | tim23-1 conf 74
CC(=O)Nc1ccc(C2CC(c3ccc(Cl)cc3)=NN2c2ccccc2)cc1 (stereo unspecified)	tim23-1 inh 63 | tim23-1 conf 42
CN(/N=C\c1ccc(O)c(O)c1)c1nc(-c2ccccc2)cc(-c2ccccc2)n1	tim23-1 inh 55 | tim23-1 conf 41
O=C(NN=C1CCCCCCCCCCC1)c1ccncc1	none
NC(=O)c1c(NC(=O)c2ccccc2F)sc2c1CCCC2	tim23-1 inh 54 | tim23-1 conf 49
Cc1c(NC(=O)c2cccc(F)c2)c(=O)n(-c2ccccc2)n1C	none
CN(C)C(=O)CCCCCCCCC(=O)N(C)C	none (no result: NALP1 yeast inh)
COc1cc(OC)c2c(=O)cc(-c3ccccc3)oc2c1	none
Clc1cc(Cl)cc(C2=NC(Cc3ccccc3)CO2)c1 (stereo unspecified)	none (no result: NALP1 yeast inh)
Cc1nn(CCC(=O)NNC(=S)NCC(C)C)c(C)c1Br	none
COc1cccc(C(NC(C)=O)c2ccc3cccnc3c2O)c1 (stereo unspecified)	none
O=C(NC(=S)Nc1ccccn1)c1ccccc1	tim23-1 inh 50.2 | tim23-1 conf inactive
CCN(CC(=O)Nc1c(F)cccc1F)C(=O)c1csc2c1CCCC2	none (no result: NALP1 yeast inh)
Cc1ccc(C)c(OCc2cc(C(=O)NC3CCN(Cc4ccccc4)CC3)no2)c1	none
CCC(CC)NC(=O)Cc1ccc(F)cc1	none
CCOC(=O)[C@H]1[C@H]2COc3ccc(Br)cc3[C@@H]2N2C(=O)N(c3ccccc3)C(=O)[C@@]12C	tim23-1 inh 50 (no result: NALP1 yeast inh) | tim23-1 conf inactive
Cc1onc(-c2ccccc2)c1C(=O)N(C)CC(=O)Nc1ccc(F)c(F)c1F	none (no result: NALP1 yeast inh)
Cc1ccc(N2CCN(S(=O)(=O)N3CCOCC3)CC2)cc1C	none
c1ccc2nc(-c3nccs3)ccc2c1	none
O=[N+]([O-])c1ccc(OCn2cncn2)cc1	none (no result: NALP1 yeast inh)
COc1ccc(NC(=S)N(C)CC2COc3ccccc3O2)cc1 (stereo unspecified)	none
Cc1ccc2oc(C(Cl)(Cl)Cl)cc(=O)c2c1	tim23-1 inh 75 | tim23-1 conf 76
CCc1ccc(CNC(=O)CCS(=O)(=O)Cc2ccc(C)cc2)cc1	none
COc1ccccc1C(=O)Oc1ccc2ccc(=O)oc2c1	tim23-1 inh 69 | tim23-1 conf 52
CC(=O)Nc1ccc2nc(NC(=O)c3ccc([N+](=O)[O-])s3)sc2c1	none
CCOC(=O)C1CCN(S(=O)(=O)c2cn(C)c(C)n2)CC1	none
CCCCn1c(N)c(N(CCC(C)C)C(=O)c2ccc3c(c2)OCCO3)c(=O)[nH]c1=O	tim23-1 inh 59 (no result: NALP1 yeast inh) | tim23-1 conf 56
C[C@H](CO)N1C[C@H](C)[C@@H](CN(C)Cc2ccccc2)Oc2c(NC(=O)C3CC3)cccc2C1=O	none (no result: NALP1 yeast inh)
CCCCOC(=O)c1ccc(O)cc1	none
COC(=O)n1c(=S)oc2cc(Cl)ccc21	tim23-1 inh 78 | tim23-1 conf 79
Cc1cccc(OCCNS(=O)(=O)c2ccc(Cl)cc2)c1	none (no result: NALP1 yeast inh)
COc1ccc(OC)c(NC(=O)Nc2ccc(Cl)cc2)c1	tim23-1 inh 69 | tim23-1 conf 67
COC(=O)c1cc(NS(=O)(=O)c2ccc(C(C)C)cc2)ccc1N1CCOCC1	none (no result: NALP1 yeast inh)
COc1ccccc1N1CCN(CC(O)COc2ccc3c(c2)CCC3)CC1 (stereo unspecified)	none
CCC/C=C1/CCCOC(C(=O)NCc2ccc(C)o2)(C(F)(F)F)C1 (stereo unspecified)	none (no result: NALP1 yeast inh)
CCOC(=O)/C(=C/c1ccc(OC(=O)c2ccncc2)cc1)C(C)=O	tim23-1 inh 53.1 | tim23-1 conf 69.7
CC(=O)NC(c1cc(Cl)c2cccnc2c1O)C(C)C (stereo unspecified)	none (no result: NALP1 yeast inh)
O=C(NC(=S)Nc1ccc2c(c1)OCCO2)c1ccccc1	tim23-1 inh 54 | tim23-1 conf 44
Cc1cccc(C2=NN(c3ccc(Br)cc3)[C@@H](C(=O)N3CCOC3=O)[C@@H]2C)c1	tim23-1 inh 51.4 (no result: NALP3 yeast inh, NALP1 yeast inh) | tim23-1 conf inactive
CCC(=O)OCC(=O)[C@@]1(OC(=O)CC)[C@@H](C)C[C@H]2[C@@H]3CCC4=CC(=O)C=C[C@]4(C)[C@@]3(Cl)[C@@H](O)C[C@@]21C	tim23-1 inh 55 (no result: NALP1 yeast inh) | tim23-1 conf 40
